Results filed as inconclusive are left out. Calls of active or inactive are those of the source. Unless noted, calls come from the whole dose curve; as a rule, active = well fitted curve in the direction sought with a large enough effect in the repeat runs; inconclusive = weak or mixed curves; inactive = no such curve, though single readings can be large; an effect the other way counts as inactive or inconclusive.
Legend:
[1] = qHTS assay to identify small molecule agonists of the sonic hedgehog signaling (Shh) pathway (AID 1259368; calls by dose curve;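 note: NIH/3T3-derived 3T3Gli1-Luc cells carrying a stable Gli1-driven firefly luciferase reporter; series mostly up to about 92 µM; nearly all actives have a fitted effect of over 15% in size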)
How it was run: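 Hedgehog pathway agonism scored by increased firefly luciferase luminescence in 3T3Gli1-Luc cells treated 24 hr at 37 C; detection used a 30 min room-temperature reagent incubation.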

[2] = qHTS assay to identify small molecule antagonists of the sonic hedgehog signaling (Shh) pathway (AID 1259369; calls by dose curve; note: nearly all actives have a fitted effect of over 45% in size)
How it was run: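 NIH/3T3 stable Gli1-Luc clone, 2,000 cells/well, 4hr settle; cpd + conditioned medium 24hr; Luc reagent 30min RT; luminescence.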

[3] = target: Estrogen receptor beta (Homo sapiens) (UniProt Q92731); experiment: qHTS assay to identify small molecule agonists of the estrogen receptor beta (ER-beta) signaling pathway (AID 1259377; active = well fitted activation curve with a large enough effect in the signal ratio in the repeat runs, not every such curve was filed as active; the % refers to the signal ratio)
Estrogen receptor beta (Homo sapiens), sequence (Q92731 whole entry, looked up): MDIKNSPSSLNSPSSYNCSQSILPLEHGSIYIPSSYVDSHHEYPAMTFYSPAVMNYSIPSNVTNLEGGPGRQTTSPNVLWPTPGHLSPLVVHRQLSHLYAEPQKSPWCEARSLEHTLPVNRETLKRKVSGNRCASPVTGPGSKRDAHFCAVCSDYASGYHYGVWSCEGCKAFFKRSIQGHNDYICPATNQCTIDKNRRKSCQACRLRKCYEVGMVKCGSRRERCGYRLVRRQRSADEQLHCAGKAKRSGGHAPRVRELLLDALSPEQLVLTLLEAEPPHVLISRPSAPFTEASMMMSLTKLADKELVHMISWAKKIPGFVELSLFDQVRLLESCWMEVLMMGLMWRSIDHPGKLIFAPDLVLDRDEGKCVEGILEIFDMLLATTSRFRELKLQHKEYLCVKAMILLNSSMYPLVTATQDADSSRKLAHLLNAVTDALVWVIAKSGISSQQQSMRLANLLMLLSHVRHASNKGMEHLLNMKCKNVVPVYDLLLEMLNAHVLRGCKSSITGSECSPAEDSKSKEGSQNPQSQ
How it was run: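 Read-out: beta-lactamase FRET fluorescence. Cell line: ER-beta-UAS-bla HEK293T in 2% charcoal-stripped FBS. Exposure: 16 hr at 37C. Substrate step: 2 h at room temperature.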

[4] = target: Estrogen receptor beta (Homo sapiens) (UniProt Q92731); experiment: qHTS assay to identify small molecule antagonists of the estrogen receptor beta (ER-beta) signaling pathway (AID 1259378; active = well fitted inhibition curve with a large enough effect in the signal ratio in the repeat runs, not every such curve was filed as active; the % refers to the signal ratio)
How it was run: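 Antagonist mode: compounds added to beta-lactamase reporter HEK293T ER-beta-UAS cells stimulated with E2 (1nM final), 16 hr at 37C. LiveBLAzer B/G FRET substrate, 2 hours room temperature, fluorescence read-out.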

[5] = qHTS assay to identify small molecule agonists of the androgen receptor (AR) signaling pathway in the presence of an antagonist - cell viability counter screen (AID 1259379);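 note: MDA-kb2 human breast cancer cells carrying an MMTV luciferase reporter; series mostly up to about 92 µM; nearly all actives have a fitted effect of over 25% in size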
How it was run: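 MDA-kb2 viability measured by CellTiter-Fluor fluorescence in the same wells as the luciferase signal; nilutamide 3.0uM final; 15-point compound titration; 16 hr at 37C.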

[6] = target: Androgen receptor (Homo sapiens) (UniProt P10275); experiment: qHTS assay to identify small molecule agonists of the androgen receptor (AR) signaling pathway in the presence of an antagonist (AID 1259381; calls by dose curve; note: nearly all actives have a fitted effect of over 15% in size)
Androgen receptor (Homo sapiens), sequence (P10275 whole entry, looked up): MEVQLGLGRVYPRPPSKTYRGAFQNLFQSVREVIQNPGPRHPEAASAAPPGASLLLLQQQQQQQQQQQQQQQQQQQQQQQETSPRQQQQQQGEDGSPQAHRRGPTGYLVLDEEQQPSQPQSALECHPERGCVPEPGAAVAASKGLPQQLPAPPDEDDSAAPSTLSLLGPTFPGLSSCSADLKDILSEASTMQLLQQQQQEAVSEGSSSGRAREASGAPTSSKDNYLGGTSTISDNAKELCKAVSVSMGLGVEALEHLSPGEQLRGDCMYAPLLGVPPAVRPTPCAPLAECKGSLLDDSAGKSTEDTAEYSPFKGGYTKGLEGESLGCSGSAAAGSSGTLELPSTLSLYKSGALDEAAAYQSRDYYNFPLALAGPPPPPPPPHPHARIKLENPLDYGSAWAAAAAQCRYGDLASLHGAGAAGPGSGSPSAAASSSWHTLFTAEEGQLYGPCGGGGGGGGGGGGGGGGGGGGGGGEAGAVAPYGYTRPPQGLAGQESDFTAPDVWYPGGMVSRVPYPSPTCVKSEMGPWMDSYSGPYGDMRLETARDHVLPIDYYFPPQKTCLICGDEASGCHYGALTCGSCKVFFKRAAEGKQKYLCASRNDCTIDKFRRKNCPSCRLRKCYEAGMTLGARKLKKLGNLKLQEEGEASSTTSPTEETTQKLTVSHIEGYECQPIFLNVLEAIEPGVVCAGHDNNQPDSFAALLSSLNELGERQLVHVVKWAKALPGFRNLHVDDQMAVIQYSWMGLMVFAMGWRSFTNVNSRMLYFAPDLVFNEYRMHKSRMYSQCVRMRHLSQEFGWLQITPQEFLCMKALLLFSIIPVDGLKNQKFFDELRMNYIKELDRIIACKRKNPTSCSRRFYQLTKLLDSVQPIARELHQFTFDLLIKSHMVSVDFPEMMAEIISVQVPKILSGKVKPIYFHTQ
How it was run: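 Luminescent ONE-Glo read, 30min at room temperature, follows 16hr compound exposure (15 concentrations) of MDA-kb2 cells at 37C, 0% CO2, with nilutamide added at 3.0uM final.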

[7] = qHTS assay to identify small molecule antagonists of the estrogen receptor beta (ER-beta) signaling pathway - cell viability counter screen (AID 1259382);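 note: HEK293T cells carrying ER-beta-UAS-bla reporter stimulated with estradiol; series mostly up to about 92 µM; nearly all actives have a fitted effect of over 55% in size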
How it was run: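 Readout: luminescence, CellTiter-Glo, same wells as bla assay. System: ER-beta-UAS-bla GripTite HEK293T, 2% charcoal-stripped FBS. Exposure: compounds plus 1nM 17-beta-estradiol, 16 hr, 37C.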

[8] = target: Estrogen receptor (Homo sapiens) (UniProt P03372); experiment: qHTS assay to identify small molecule agonists of the estrogen receptor alpha (ER-alpha) signaling pathway in the presence of an antagonist (AID 1259383; calls by dose curve; note: top concentration of the series differs between compounds; nearly all actives have a fitted effect of over 15% in size)
Estrogen receptor (Homo sapiens), sequence (P03372 whole entry, looked up): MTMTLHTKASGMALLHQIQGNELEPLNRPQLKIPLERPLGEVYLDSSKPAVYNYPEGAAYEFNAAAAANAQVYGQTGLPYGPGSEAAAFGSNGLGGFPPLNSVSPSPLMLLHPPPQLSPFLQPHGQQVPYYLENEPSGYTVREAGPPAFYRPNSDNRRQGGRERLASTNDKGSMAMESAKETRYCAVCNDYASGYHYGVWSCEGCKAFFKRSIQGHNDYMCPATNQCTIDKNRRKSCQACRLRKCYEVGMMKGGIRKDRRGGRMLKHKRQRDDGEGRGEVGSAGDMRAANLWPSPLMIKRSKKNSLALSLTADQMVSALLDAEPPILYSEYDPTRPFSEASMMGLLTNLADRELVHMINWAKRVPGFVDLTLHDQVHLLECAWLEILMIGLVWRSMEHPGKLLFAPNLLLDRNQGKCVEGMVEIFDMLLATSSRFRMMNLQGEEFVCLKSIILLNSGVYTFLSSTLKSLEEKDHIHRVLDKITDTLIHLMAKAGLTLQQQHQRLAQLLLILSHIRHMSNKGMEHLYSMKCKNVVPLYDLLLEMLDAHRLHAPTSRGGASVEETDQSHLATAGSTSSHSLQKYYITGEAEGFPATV
How it was run: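 Quantitative HTS confirmation: compounds titrated at 15 concentrations onto estrogen-deprived VM7Luc4E2 cells carrying a four-ERE luciferase construct, with ICI-182,780 present at 10.0nM final. Signal is luminescence after 22hr exposure.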

[9] = qHTS assay to identify small molecule agonists of the estrogen receptor alpha (ER-alpha) signaling pathway in the presence of an antagonist - cell viability counter screen (AID 1259386);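 note: series mostly up to about 92 µM; cells exposed to compounds for 22 h at 37 °C before the viability read; nearly all actives have a fitted effect of over 30% in size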
How it was run: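 The test measures whether compounds kill ER-alpha reporter cells (VM7Luc4E2) under antagonist co-treatment (ICI-182,780, 10.0nM). Fluorescence from CellTiter-Fluor is read after a 22hr exposure.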

[10] = target: Progesterone receptor (Homo sapiens) (UniProt P06401); experiment: qHTS assay to identify small molecule agonists of the progesterone receptor (PR) signaling pathway (AID 1346784; calls by dose curve; note: nearly all actives have a fitted effect of over 30% in size)
Progesterone receptor (Homo sapiens), sequence (P06401 whole entry, looked up): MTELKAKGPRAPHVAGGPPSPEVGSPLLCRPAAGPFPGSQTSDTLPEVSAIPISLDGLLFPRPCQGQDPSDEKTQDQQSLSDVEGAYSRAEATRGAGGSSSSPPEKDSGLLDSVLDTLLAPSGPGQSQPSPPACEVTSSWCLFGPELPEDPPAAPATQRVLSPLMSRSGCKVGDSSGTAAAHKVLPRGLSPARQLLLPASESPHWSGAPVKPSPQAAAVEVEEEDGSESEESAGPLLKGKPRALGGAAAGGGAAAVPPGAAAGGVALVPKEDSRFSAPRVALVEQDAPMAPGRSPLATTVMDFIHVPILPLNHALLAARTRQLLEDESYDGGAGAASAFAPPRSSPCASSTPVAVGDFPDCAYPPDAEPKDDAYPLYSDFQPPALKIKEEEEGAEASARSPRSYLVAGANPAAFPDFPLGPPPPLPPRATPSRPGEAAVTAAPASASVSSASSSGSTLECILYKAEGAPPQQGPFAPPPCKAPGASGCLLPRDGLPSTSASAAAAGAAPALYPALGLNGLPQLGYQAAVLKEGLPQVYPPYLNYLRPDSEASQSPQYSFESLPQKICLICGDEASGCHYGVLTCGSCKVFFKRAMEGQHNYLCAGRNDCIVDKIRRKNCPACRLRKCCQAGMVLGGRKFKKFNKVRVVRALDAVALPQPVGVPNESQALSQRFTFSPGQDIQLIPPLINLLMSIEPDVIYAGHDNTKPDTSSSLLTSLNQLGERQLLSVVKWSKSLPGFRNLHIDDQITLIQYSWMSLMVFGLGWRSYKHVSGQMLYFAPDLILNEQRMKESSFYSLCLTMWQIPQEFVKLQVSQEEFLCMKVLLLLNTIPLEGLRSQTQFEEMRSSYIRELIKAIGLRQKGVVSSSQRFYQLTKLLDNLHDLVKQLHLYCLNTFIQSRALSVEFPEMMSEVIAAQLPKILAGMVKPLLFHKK
How it was run: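 Compounds were tested for PR agonism in HEK 293T cells bearing a beta-lactamase gene under UAS control. Treatment lasted 16 hr at 37C; signal came from fluorescence of a FRET substrate.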

[11] = target: Progesterone receptor (Homo sapiens) (UniProt P06401); experiment: qHTS assay to identify small molecule antagonists of the progesterone receptor (PR) signaling pathway (AID 1346795; active = well fitted inhibition curve with a large enough effect in the signal ratio in the repeat runs, not every such curve was filed as active; the % refers to the signal ratio)
How it was run: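 In HEK293T cells bearing the PR-UAS-bla reporter, compound effects on promegestone-driven (1 nM) beta-lactamase expression are assessed after 16 hr using a fluorescent FRET substrate incubated 2 hr at room temperature.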

[12] = qHTS assay to identify small molecule antagonists of the progesterone receptor (PR) signaling pathway - cell viability counter screen (AID 1346798); note: series mostly up to about 92 µM; nearly all actives have a fitted effect of over 50% in size
How it was run: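 Following a 4 hr attachment, PR-UAS-bla HEK293T cells in charcoal-stripped FBS medium were exposed to compounds with R5020 for 16 hr; CellTiter-Glo was added and luminescence read after 30 min at room temperature.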

[13] = qHTS assay to identify small molecule antagonists of the TGF-beta/Smad signaling pathway - cell viability counter screen (AID 1346824); note: nearly all actives have a fitted effect of over 50% in size
How it was run: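 Cytotoxicity counter-screen run in the same wells as the beta-lactamase Smad reporter read: CellTiter-Glo luminescence after 30 min at room temperature. HEK 293T SBE-bla cells had 5 hr compound exposure at 37 C with TGF-beta1 (0.25 ng/mL stock).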

[14] = qHTS assay to identify small molecule agonists of the TGF-beta/Smad signaling pathway - cell viability counter screen (AID 1346829); note: top concentration of the series differs between compounds; nearly all actives have a fitted effect of over 45% in size
How it was run: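 Luminescence from CellTiter-Glo, read after a 30 min room-temperature incubation, gives cell viability of SBE-bla HEK 293T cells treated 5 hr with compounds at 37 C.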

[15] = qHTS assay to identify small molecule agonists of the TGF-beta/Smad signaling pathway (AID 1346859; active = well fitted activation curve with a large enough effect in the signal ratio in the repeat runs, not every such curve was filed as active; the % refers to the signal ratio; note: series mostly up to about 77 µM)
How it was run: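 Each well held 4,000 SBE-bla HEK 293T cells incubated overnight before compound addition; 5 hr later the cleavable FRET substrate went on for 2 hr at room temperature, and fluorescence was read at two emissions.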

[16] = qHTS assay to identify small molecule agonists of the estrogen receptor beta (ER-beta) signaling pathway - cell viability counter screen (AID 1259380); note: nearly all actives have a fitted effect of over 30% in size
How it was run: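 Measured: luminescence from CellTiter-Glo after 30 min at room temperature, added to wells already read for the LiveBLAzer FRET reporter (2 hr substrate); ER-beta-UAS-bla HEK293T cells had 16 hr compound treatment at 37C, 5% CO2.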

[17] = target: Thyrotropin receptor (Homo sapiens) (UniProt P16473); experiment: qHTS assay to identify small molecule antagonists of the thyroid stimulating hormone receptor (TSHR) signaling pathway (AID 1259385; calls by dose curve; note: nearly all actives have a fitted effect of over 20% in size)
Thyrotropin receptor (Homo sapiens), sequence (P16473 whole entry, looked up): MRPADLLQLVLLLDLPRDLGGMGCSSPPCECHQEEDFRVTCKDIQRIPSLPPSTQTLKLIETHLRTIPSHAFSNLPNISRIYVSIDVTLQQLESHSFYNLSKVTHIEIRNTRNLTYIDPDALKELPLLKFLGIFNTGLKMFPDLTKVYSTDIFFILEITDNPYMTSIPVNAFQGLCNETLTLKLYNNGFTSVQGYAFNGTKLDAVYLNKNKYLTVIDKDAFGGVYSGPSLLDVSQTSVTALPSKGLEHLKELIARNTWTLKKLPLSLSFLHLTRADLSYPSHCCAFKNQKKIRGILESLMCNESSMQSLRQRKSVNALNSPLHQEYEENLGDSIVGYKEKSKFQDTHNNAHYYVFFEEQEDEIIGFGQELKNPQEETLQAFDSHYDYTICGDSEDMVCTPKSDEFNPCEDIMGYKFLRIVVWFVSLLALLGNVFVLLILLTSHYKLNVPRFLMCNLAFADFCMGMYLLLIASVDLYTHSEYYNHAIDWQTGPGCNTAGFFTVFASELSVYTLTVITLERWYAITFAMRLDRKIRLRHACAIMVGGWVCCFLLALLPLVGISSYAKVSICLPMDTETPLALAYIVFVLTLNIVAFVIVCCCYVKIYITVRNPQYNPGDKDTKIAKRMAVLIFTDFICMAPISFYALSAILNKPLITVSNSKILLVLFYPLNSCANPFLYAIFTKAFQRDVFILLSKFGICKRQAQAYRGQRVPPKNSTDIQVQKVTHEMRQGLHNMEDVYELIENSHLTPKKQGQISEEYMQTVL
How it was run: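 Antagonist mode: compound-treated TSHR-expressing HEK293 cells were stimulated with 1.5 ng/mL TSH (final) in presence of Ro20-1724 for 30 min at RT. HTRF cAMP detection after 1 h; each compound tested at 15 concentrations, triplicate.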

[18] = target: Thyrotropin-releasing hormone receptor (Homo sapiens) (UniProt P34981); experiment: qHTS assay to identify small molecule antagonists of the thyrotropin-releasing hormone receptor (TRHR) signaling pathway (AID 1346877; active = well fitted inhibition curve with a large enough effect in the repeat runs, not every such curve was filed as active; note: series mostly up to about 51 µM)
Thyrotropin-releasing hormone receptor (Homo sapiens), sequence (P34981 whole entry, looked up): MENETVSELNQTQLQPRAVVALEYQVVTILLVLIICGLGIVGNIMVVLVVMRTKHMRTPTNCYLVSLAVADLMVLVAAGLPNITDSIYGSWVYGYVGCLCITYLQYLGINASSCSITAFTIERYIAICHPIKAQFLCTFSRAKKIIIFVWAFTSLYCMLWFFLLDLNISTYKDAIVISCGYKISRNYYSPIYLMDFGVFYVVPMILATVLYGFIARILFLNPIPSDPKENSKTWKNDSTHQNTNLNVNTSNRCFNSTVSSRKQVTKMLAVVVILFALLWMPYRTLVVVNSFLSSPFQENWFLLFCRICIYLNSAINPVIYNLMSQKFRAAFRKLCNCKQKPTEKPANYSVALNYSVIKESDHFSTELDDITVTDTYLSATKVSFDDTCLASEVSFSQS
How it was run: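 Overnight-plated (18 h, 37 °C) HEK293 cells expressing TRHR were dye-loaded 2 h, treated with compound, then stimulated with TRH at 1 nM final. Fluorescence intensity was captured every second for 3 min.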

[19] = qHTS assay to identify small molecule agonists or antagonists of the thyroid stimulating hormone receptor (TSHR) signaling pathway - wild type cell line counter screen (AID 1259384; calls by dose curve)
How it was run: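 Counter screen in untransfected Hek293: compounds (15-point titration, triplicate) plus phosphodiesterase inhibitor Ro20-1724 added after 18 h plating; 30 min RT. Intracellular cAMP via competitive d2/cryptate immunoassay, 1 h incubation.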

[20] = qHTS assay to identify small molecule agonists of the progesterone receptor (PR) signaling pathway - cell viability counter screen (AID 1346799; calls by dose curve; note: nearly all actives have a fitted effect of over 45% in size)
How it was run: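 Here, 3,000 PR-UAS-bla HEK293T cells per well were treated with compounds for 16 hr after a 6 hr preincubation at 37C and 5% CO2; cell viability is the CellTiter-Glo luminescence signal.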

Measured: Potency

O=C(O)c1cc(C(=O)O)c(C(=O)O)cc1C(=O)O
not listed: [16] | [17] | [18] | [19] | [20]
inactive: all other assays above

CC(=O)OCC(=O)[C@@]1(O)CC[C@H]2[C@@H]3CCC4=CC(=O)C=C[C@]4(C)[C@@]3(F)[C@@H](O)C[C@@]21C
not listed: [6] | [8] | [10] | [11] | [12] | [19] | [20]
inactive: all other assays above

Clc1cccc(C(c2ccc3nc[nH]c3c2)n2ccnc2)c1 (stereo not given)
not listed: [16] | [17] | [19] | [20]
inactive: all other assays above

O=Cc1ccc(Cl)c([N+](=O)[O-])c1
not listed: [6] | [10] | [11] | [12]
inactive: all other assays above

C=Cc1ccc(C=C)cc1
not listed: [6] | [11]
inactive: all other assays above

CCCCCCCCCCCCCCCCC(=O)O
not listed: [8]
inactive: all other assays above

COC(=O)c1cc(Cl)ccc1[N+](=O)[O-]
not listed: [6]
inactive: all other assays above

CC(C)(C)NCC(O)COc1ccc(NC(=O)NC2CCCCC2)cc1 (stereo not given)
not listed: [6]
inactive: all other assays above

From PubChem BioAssay (Tox21)
